Measurements from PMC7862700, “An all-to-all approach to the identification of sequence-specific readers for epigenetic DNA modifications on cytosine”.

Tests used:
Assay in all cases: DAPPL (digital affinity profiling via proximity ligation, sequencing); 10 mM Tris-HCl pH 7.5, 50 mM NaCl, 1 mM DTT, 4% glycerol, room temperature, 30 min; GST-TFs on glutathione beads, 16-mer random dsDNA library, 0.1% formaldehyde crosslink after washing; high values mean tight binding
FLI1 = target: T1, FLI1 (Homo sapiens, UniProt Q01543 1-452); details: protein: recombinant; tags: N-terminal GST; dsDNA, one strand shown
T1 sequence: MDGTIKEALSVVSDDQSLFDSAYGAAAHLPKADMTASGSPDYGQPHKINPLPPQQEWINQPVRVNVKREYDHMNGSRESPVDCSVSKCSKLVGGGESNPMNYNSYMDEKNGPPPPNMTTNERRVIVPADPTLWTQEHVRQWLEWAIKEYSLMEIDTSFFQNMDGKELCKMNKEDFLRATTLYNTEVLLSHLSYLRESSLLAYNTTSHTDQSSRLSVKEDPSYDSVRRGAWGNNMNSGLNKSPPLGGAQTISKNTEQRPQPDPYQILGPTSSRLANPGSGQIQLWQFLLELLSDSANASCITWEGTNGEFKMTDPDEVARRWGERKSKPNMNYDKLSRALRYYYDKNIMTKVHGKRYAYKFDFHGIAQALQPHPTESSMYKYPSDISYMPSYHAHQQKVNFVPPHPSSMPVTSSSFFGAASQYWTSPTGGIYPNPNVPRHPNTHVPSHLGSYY
Outline: (§1)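 Binding signal is defined as a hexamer's read frequency for one factor over its frequency for the tag-only sample. To obtain reads, GST-fused human transcription factors were expressed in yeast, captured on glutathione beads, barcoded with DNA and pooled with that sample. Pools met 200 nmole of a 16-mer random double-stranded DNA library in Tris/NaCl/DTT/glycerol buffer for 30 min at room temperature before washing, 0.1% formaldehyde crosslinking, proximity ligation (BsaI/T4 ligase, 1 h, 37 °C), PCR and Illumina NextSeq500 sequencing.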

ELK1 = target: T2, ELK1 (Homo sapiens, UniProt P19419 1-428); details: protein: recombinant; tags: N-terminal GST; dsDNA, one strand shown
T2 sequence: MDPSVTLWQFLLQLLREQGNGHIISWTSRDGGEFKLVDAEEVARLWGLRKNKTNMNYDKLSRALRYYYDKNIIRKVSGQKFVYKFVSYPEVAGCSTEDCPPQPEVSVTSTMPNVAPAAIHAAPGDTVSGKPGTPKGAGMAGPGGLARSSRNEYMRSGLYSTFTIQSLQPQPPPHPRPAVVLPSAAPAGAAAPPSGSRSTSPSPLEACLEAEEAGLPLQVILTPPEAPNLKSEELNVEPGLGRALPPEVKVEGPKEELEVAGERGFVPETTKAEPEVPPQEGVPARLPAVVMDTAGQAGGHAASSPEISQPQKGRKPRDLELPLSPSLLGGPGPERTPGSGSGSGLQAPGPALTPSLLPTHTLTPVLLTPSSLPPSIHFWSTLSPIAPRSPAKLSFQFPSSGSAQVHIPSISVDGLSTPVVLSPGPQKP
Outline: as §1

GABPA = target: T3, GABPA (Homo sapiens, UniProt Q06546 1-454); details: protein: recombinant; tags: N-terminal GST; dsDNA, one strand shown
T3 sequence: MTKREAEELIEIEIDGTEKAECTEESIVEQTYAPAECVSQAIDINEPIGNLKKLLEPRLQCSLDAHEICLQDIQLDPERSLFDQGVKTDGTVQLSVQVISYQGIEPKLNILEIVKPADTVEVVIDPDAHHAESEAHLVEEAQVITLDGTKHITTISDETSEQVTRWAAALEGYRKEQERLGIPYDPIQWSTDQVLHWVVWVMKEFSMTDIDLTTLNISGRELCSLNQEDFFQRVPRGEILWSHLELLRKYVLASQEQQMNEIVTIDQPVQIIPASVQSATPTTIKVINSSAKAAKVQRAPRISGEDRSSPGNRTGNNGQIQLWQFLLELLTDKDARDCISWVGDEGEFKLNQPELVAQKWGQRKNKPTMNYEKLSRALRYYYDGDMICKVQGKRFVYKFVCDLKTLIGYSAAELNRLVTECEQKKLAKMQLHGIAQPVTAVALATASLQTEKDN
Outline: as §1

ERG = target: T4, ERG (Homo sapiens, UniProt P11308 1-479); details: protein: recombinant; tags: N-terminal GST; dsDNA, one strand shown
T4 sequence: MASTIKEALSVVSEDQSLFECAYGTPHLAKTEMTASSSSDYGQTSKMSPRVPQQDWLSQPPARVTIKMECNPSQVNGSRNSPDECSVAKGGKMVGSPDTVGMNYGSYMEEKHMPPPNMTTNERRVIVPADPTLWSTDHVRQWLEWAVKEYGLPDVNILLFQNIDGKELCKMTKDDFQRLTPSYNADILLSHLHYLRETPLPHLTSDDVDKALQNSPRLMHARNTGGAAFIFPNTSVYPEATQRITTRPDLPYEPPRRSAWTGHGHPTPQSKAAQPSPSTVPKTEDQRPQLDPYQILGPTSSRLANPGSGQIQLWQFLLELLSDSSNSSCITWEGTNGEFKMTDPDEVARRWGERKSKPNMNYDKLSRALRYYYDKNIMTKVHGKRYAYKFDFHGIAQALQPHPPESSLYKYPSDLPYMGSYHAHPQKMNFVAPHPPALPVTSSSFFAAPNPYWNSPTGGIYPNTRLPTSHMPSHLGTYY
Outline: as §1

ELF1 = ELF1 (Homo sapiens, UniProt P32519 1-619); details: protein: recombinant; tags: N-terminal GST; dsDNA, one strand shown
Outline: as §1

EHF = target: T5, EHF (Homo sapiens, UniProt Q9NZC4 1-300); details: protein: recombinant; tags: N-terminal GST; dsDNA, one strand shown
T5 sequence: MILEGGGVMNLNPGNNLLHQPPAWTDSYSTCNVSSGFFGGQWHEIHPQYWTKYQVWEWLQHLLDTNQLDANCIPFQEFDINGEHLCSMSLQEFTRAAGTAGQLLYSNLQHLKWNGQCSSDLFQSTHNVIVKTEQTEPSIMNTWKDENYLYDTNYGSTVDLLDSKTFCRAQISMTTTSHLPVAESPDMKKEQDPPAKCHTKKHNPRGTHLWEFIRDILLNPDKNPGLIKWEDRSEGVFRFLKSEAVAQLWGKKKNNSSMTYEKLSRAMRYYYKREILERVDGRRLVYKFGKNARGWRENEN
Outline: as §1

SPI1 = SPI1 (Homo sapiens, UniProt P17947 1-270); details: protein: recombinant; tags: N-terminal GST; dsDNA, one strand shown
Outline: as §1

SPIB = SPIB (Homo sapiens, UniProt Q01892 1-262); details: protein: recombinant; tags: N-terminal GST; dsDNA, one strand shown
Outline: as §1

ELK3 = target: T6, ELK3 (Homo sapiens, UniProt P41970 1-407); details: protein: recombinant; tags: N-terminal GST; dsDNA, one strand shown
T6 sequence: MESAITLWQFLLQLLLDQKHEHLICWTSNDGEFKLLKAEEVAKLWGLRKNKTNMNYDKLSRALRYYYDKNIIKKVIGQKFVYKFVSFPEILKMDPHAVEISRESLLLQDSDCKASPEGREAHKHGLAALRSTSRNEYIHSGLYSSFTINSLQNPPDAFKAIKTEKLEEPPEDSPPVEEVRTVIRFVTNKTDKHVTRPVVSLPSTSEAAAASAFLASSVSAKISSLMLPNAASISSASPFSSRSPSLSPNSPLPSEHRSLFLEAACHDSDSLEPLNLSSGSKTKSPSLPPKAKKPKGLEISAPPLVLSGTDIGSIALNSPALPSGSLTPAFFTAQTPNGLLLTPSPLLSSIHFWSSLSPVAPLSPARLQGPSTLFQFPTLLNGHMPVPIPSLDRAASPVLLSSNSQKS
Outline: as §1

FEV = target: T7, FEV (Homo sapiens, UniProt Q99581 1-238); details: protein: recombinant; tags: N-terminal GST; dsDNA, one strand shown
T7 sequence: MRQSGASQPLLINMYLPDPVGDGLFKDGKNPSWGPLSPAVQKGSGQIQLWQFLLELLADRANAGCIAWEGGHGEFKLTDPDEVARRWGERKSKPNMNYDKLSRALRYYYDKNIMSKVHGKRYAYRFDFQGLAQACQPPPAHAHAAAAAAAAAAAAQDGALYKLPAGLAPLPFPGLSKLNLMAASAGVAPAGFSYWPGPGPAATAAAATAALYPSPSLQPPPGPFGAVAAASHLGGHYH
Outline: as §1

ETV5 = ETV5 (Homo sapiens, UniProt P41161 1-510); details: protein: recombinant; tags: N-terminal GST; dsDNA, one strand shown
Outline: as §1

HSF1 = HSF1 (Homo sapiens, UniProt Q00613 1-529); details: protein: recombinant; tags: N-terminal GST; chain copies: 3; dsDNA, one strand shown
Outline: as §1

SPIC = target: T8, SPIC (Homo sapiens, UniProt Q8N5J4 1-248); details: protein: recombinant; tags: N-terminal GST; dsDNA, one strand shown
T8 sequence: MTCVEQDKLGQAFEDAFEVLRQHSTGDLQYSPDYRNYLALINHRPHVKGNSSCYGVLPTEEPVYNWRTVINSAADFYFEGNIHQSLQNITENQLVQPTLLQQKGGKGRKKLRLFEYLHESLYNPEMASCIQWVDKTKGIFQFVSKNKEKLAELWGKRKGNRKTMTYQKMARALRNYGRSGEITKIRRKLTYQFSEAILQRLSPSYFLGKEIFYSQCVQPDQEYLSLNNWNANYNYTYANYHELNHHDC
Outline: as §1

ELF4 = ELF4 (Homo sapiens, UniProt Q99607 1-663); details: protein: recombinant; tags: N-terminal GST; dsDNA, one strand shown
Outline: as §1

ELK4 = target: T9, ELK4 (Homo sapiens, UniProt P28324-2 1-405); details: protein: recombinant; tags: N-terminal GST; dsDNA, one strand shown
T9 sequence: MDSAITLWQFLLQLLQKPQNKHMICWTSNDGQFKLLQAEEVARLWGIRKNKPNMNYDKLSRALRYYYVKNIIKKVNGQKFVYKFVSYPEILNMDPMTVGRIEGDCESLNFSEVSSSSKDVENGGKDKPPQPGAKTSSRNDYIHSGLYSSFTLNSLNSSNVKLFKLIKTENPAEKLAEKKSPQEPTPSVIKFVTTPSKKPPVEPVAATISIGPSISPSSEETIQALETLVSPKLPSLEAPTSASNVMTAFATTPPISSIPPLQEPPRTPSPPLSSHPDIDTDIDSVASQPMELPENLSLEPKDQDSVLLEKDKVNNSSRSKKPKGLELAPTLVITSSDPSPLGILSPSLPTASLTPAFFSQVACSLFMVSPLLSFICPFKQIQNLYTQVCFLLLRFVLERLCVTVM
Outline: as §1

ETV2 = target: T10, ETV2 (Homo sapiens, UniProt O00321 1-342); details: protein: recombinant; tags: N-terminal GST; dsDNA, one strand shown
T10 sequence: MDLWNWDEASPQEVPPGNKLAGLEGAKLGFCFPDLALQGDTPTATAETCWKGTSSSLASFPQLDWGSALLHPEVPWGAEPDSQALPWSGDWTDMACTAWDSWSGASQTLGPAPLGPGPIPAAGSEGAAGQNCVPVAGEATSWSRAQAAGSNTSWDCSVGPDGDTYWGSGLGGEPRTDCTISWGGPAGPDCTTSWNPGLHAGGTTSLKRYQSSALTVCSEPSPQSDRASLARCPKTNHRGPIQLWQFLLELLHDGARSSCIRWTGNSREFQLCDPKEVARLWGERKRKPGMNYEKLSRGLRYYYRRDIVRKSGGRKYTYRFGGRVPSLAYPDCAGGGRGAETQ
Outline: as §1

ELF3 = target: T11, ELF3 (Homo sapiens, UniProt P78545 1-371); details: protein: recombinant; tags: N-terminal GST; dsDNA, one strand shown
T11 sequence: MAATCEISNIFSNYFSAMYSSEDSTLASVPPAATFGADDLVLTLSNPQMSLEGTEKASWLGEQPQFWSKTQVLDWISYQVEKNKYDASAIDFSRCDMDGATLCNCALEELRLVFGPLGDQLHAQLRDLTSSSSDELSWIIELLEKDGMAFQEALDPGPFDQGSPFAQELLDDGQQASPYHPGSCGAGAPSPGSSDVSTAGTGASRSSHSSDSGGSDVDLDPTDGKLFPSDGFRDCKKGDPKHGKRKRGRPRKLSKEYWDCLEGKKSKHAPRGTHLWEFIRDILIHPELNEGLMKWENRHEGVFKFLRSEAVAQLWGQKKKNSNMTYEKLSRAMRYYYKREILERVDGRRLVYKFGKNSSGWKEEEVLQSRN
Outline: as §1

CRX = CRX (Homo sapiens, UniProt O43186 1-299); details: protein: recombinant; tags: N-terminal GST; dsDNA, one strand shown
Outline: as §1

ETV1 = ETV1 (Homo sapiens, UniProt P50549 1-477); details: protein: recombinant; tags: N-terminal GST; dsDNA, one strand shown
Outline: as §1

Chain of CRX (O43186 whole entry): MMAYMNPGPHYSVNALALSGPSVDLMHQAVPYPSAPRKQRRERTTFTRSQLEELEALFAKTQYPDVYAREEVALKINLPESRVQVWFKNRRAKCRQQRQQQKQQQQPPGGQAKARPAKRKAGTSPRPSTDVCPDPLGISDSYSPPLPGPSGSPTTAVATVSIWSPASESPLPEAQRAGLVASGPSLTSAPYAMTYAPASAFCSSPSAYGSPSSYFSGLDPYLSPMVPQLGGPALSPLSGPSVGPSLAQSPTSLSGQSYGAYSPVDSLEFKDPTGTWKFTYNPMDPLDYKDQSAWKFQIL
Chain of HSF1 (Q00613 whole entry): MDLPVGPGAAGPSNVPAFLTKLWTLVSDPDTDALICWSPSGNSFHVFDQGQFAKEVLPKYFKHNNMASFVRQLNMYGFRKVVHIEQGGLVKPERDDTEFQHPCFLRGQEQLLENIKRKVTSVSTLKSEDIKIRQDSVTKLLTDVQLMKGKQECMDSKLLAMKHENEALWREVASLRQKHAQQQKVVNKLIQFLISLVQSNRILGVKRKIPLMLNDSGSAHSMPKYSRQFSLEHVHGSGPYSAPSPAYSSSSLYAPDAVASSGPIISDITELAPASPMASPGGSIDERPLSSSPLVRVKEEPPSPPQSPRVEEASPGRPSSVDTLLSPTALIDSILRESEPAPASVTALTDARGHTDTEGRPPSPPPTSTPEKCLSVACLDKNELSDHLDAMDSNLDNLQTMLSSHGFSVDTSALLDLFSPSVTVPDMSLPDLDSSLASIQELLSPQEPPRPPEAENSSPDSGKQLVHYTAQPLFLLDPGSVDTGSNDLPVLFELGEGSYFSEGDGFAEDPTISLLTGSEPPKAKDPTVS
Chain of ELF1 (P32519 whole entry): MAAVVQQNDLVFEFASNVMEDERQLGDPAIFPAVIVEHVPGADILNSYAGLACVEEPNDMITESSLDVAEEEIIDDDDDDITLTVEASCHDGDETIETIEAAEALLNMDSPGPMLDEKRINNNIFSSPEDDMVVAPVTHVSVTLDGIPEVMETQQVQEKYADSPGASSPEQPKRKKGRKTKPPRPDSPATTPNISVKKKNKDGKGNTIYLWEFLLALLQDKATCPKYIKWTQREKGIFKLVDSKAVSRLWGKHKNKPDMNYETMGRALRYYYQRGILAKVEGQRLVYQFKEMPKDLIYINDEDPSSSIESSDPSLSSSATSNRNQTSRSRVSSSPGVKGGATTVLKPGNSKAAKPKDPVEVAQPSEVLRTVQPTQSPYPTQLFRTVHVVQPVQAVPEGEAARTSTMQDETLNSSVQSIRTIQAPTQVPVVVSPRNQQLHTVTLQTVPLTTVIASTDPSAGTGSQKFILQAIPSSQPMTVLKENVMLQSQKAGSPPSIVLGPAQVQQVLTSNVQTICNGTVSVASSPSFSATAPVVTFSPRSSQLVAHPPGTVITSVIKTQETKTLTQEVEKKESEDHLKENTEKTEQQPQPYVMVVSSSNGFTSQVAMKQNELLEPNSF
Chain of SPIB (Q01892 whole entry): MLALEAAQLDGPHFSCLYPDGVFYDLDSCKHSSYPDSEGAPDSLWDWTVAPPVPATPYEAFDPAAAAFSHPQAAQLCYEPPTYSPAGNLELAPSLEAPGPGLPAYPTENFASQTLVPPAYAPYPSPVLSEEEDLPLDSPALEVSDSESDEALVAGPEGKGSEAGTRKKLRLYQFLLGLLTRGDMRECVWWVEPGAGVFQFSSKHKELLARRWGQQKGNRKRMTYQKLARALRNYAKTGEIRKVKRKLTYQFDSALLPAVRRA
Chain of ELF4 (Q99607 whole entry): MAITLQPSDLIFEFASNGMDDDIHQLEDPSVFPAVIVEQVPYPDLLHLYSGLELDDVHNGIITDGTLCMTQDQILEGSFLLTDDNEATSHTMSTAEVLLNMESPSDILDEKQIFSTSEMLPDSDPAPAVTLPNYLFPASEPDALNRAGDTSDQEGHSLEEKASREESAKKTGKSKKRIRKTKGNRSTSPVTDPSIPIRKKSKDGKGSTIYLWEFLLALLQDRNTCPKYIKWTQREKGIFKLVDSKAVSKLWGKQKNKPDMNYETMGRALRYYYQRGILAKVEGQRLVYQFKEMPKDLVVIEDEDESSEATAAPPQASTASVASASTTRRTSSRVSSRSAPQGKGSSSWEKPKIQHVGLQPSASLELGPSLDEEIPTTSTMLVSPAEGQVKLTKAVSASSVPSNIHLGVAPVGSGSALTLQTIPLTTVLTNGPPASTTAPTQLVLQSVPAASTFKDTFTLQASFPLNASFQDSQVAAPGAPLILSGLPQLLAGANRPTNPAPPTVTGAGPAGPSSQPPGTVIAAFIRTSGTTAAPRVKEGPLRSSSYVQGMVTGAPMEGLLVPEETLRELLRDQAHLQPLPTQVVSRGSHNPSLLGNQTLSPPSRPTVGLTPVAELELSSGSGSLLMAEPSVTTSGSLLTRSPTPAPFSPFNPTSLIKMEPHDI
Chain of ETV1 (P50549 whole entry): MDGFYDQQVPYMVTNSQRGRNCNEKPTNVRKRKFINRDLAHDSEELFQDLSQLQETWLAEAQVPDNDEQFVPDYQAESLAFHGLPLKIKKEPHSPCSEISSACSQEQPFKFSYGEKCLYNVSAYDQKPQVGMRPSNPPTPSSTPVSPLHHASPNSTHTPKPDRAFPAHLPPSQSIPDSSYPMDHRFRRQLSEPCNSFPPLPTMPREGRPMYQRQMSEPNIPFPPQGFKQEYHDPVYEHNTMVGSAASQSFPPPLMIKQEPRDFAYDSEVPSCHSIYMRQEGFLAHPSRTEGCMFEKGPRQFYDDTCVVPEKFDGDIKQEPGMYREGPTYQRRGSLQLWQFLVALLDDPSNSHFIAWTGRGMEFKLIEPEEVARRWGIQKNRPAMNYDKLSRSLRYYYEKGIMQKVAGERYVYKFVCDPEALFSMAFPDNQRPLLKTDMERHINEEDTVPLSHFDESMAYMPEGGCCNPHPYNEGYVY
Chain of ETV5 (P41161 whole entry): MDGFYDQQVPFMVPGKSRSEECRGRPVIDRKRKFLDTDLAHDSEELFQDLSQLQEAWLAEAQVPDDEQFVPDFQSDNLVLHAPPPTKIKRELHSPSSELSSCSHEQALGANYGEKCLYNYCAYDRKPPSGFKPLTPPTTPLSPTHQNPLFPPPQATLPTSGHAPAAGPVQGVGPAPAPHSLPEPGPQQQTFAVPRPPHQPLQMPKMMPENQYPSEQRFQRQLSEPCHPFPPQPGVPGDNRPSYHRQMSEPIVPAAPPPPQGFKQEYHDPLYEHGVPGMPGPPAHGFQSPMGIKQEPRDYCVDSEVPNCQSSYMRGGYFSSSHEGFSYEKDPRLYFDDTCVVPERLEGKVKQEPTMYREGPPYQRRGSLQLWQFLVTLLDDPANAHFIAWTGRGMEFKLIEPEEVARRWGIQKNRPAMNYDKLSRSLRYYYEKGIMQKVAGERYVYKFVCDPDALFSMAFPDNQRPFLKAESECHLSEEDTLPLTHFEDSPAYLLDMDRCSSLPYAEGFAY

Sequence: CAAAAA
- binding signal (FLI1): 1.14 fold enrichment (6-mer frequency, TF over GST control)
- binding signal (ELK1): 1.04 fold enrichment (6-mer frequency, TF over GST control)
- binding signal (GABPA): 1.16 fold enrichment (6-mer frequency, TF over GST control)
- binding signal (ERG): 1.07 fold enrichment (6-mer frequency, TF over GST control)
- binding signal (ELF1): 1.16 fold enrichment (6-mer frequency, TF over GST control)
- binding signal (EHF): 1.2 fold enrichment (6-mer frequency, TF over GST control)
- binding signal (SPI1): 1.32 fold enrichment (6-mer frequency, TF over GST control)
- binding signal (SPIB): 1.19 fold enrichment (6-mer frequency, TF over GST control)
- binding signal (ELK3): 1.17 fold enrichment (6-mer frequency, TF over GST control)
- binding signal (FEV): 1.2 fold enrichment (6-mer frequency, TF over GST control)
- binding signal (ETV5): 1.15 fold enrichment (6-mer frequency, TF over GST control)
- binding signal (HSF1): 1.08 fold enrichment (6-mer frequency, TF over GST control)
- binding signal (SPIC): 1.01 fold enrichment (6-mer frequency, TF over GST control)
- binding signal (ELF4): 1.18 fold enrichment (6-mer frequency, TF over GST control)
- binding signal (ELK4): 1.13 fold enrichment (6-mer frequency, TF over GST control)
- binding signal (ETV2): 1.17 fold enrichment (6-mer frequency, TF over GST control)
- binding signal (ELF3): 1.12 fold enrichment (6-mer frequency, TF over GST control)
- binding signal (CRX): 1.02 fold enrichment (6-mer frequency, TF over GST control)
- binding signal (ETV1): 1.22 fold enrichment (6-mer frequency, TF over GST control)
